Measured values reported in PubChem BioAssay.
Values without a mark were called inactive. For some assays here: Results with a measured potency or affinity are listed apart. Active and inactive are the calls of the source. Unless noted, no rule for the calls is given here.

Tests used:
[1] = antimalarial activity against Dd2 strain (AID 2302;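 active = growth inhibition above 50% at the single 2 µM test dose, taken to imply half-maximal potency below 2 µM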;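 also: 0% = DMSO untreated growth and 100% = chloroquine plus artemisinin killed control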); settings: P. falciparum Dd2 in RBCs, LDH growth readout, 72 h; at 2 µM; hits give high values
[2] = HepG2 cytotoxicity, primary screen, cytotoxicity control for P. falciparum antimalarial project, cell-based, ATP luminescence (AID 2303;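 active = inhibition above 50%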;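 also: 0% = DMSO wells and 100% = digitonin-killed cells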); settings: HepG2 viability, 24-48 h, at 10 µM, hits give high values
[3] = molecular target: L-lactate dehydrogenase (Plasmodium falciparum (isolate CDC / Honduras)) (UniProt Q27743); test: PfLDH activity inhibition – cell lysate, 3D7 strain, counter-screen for P. falciparum growth inhibition project (AID 2304);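 also: 0% = vehicle and 100% = reference inhibitor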; settings: P. falciparum 3D7 crude extract, LDH APAD/NBT absorbance; at 2 µM; hits give high values
[4] = inhibition of 3D7 malaria parasite growth – strain 3D7 (AID 2306);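 also: 0% = DMSO wells and 100% = chloroquine plus artemisinin control wells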; settings: P. falciparum 3D7 erythrocytic growth, LDH absorbance, 72 h; at 2 µM; hits give high values
[5] = molecular target: Calcium-dependent protein kinase 1 (Plasmodium falciparum (isolate 3D7)) (UniProt P62344); test: PfCDPK1 kinase inhibitors, biochemical, TCAMS library (AID 1159585; cut-off not given, nearly all actives have IC50 up to about 0.98 µM;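 also: inhibitors leave more ATP so luminescence rises with inhibition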); settings: recombinant PfCDPK1, Kinase-Glo ATP depletion luminescence
[6] = molecular target: Plasmodium falciparum protein kinase 6 (PK6, PF3D7_1337100) (UniProt Q8IDW1); test: PfPK6 kinase inhibitors, biochemical, TCAMS library (AID 1159586); settings: recombinant PfPK6, Kinase-Glo ATP depletion luminescence
[7] = molecular target: Protein kinase 7 (PK7), Plasmodium falciparum 3D7 (PF3D7_0213400) (UniProt Q7YTF7); test: inhibition of Plasmodium PK7 catalytic activity – biochemical, TCAMS antimalarial set, Kinase-Glo luminescence (AID 1159587); settings: recombinant PfPK7, Kinase-Glo ATP depletion luminescence
[8] = molecular target: Calcium-dependent protein kinase 4 (Plasmodium falciparum (isolate 3D7)) (UniProt Q8IBS5); test: PfCDPK4 kinase inhibitors, biochemical, TCAMS library (AID 1159588; cut-off not given, nearly all actives have IC50 up to about 0.91 µM); settings: recombinant PfCDPK4, Kinase-Glo ATP depletion luminescence
Chain of Calcium-dependent protein kinase 4 (Plasmodium falciparum (isolate 3D7)) (Q8IBS5 whole entry, looked up): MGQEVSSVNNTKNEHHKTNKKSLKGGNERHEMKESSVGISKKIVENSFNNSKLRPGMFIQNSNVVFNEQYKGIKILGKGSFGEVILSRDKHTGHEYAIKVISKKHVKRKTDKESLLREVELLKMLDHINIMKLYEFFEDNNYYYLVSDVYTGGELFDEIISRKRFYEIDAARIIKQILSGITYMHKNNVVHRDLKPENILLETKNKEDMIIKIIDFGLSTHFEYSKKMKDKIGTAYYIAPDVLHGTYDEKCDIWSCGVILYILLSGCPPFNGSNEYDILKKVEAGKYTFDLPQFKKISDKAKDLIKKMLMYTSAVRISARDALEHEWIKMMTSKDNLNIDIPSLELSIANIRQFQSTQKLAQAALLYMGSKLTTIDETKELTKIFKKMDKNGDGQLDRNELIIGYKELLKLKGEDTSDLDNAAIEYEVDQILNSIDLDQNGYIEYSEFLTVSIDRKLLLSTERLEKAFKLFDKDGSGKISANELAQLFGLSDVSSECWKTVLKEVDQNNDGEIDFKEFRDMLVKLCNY

Chain of L-lactate dehydrogenase (Plasmodium falciparum (isolate CDC / Honduras)) (Q27743 whole entry, looked up): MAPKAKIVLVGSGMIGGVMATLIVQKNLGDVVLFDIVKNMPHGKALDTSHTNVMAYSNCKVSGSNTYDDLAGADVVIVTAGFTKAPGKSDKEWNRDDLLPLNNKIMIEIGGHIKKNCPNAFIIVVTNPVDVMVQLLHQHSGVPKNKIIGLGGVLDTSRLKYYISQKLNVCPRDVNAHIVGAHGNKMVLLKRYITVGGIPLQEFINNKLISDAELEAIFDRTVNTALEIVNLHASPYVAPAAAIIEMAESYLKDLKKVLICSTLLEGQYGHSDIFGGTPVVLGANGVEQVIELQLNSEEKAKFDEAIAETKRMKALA
Chain of Plasmodium falciparum protein kinase 6 (PK6, PF3D7_1337100) (Q8IDW1 1-305): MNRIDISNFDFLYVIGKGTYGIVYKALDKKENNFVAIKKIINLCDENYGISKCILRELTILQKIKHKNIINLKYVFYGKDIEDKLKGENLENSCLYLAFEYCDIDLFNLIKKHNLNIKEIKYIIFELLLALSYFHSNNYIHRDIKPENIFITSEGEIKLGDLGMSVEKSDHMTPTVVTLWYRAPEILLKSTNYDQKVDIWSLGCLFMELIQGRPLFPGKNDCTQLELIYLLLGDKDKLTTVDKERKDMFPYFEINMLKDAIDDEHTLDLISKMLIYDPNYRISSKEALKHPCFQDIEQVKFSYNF
Chain of Protein kinase 7 (PK7), Plasmodium falciparum 3D7 (PF3D7_0213400) (Q7YTF7 1-343): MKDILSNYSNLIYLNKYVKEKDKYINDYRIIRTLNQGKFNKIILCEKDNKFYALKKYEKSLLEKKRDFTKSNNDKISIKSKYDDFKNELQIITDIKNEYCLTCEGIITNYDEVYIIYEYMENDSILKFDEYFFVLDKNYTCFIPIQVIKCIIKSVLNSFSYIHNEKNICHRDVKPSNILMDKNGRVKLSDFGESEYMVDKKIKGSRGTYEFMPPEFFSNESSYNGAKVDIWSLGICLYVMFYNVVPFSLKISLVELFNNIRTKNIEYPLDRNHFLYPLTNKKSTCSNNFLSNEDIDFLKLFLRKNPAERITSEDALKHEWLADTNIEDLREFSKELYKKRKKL
Chain of Calcium-dependent protein kinase 1 (Plasmodium falciparum (isolate 3D7)) (P62344 whole entry, looked up): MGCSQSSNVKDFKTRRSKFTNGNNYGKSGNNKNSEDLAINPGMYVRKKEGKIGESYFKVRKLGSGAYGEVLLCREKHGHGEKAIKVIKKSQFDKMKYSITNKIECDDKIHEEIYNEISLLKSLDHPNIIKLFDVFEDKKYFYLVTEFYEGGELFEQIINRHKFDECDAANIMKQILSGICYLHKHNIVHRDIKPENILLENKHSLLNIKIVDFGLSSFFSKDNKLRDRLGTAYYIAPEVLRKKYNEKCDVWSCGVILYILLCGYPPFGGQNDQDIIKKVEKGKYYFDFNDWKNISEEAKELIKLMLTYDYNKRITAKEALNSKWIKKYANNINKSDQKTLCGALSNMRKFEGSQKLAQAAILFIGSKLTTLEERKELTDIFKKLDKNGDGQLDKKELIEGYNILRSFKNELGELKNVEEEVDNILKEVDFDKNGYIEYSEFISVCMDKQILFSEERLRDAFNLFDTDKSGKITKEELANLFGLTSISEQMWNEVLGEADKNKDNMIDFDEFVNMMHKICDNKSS

Row | SMILES | growth inhibition [1] | inhibition [2] | inhibition [3] [%] | growth inhibition [4] | outcome [5] | outcome [6] | outcome [7] | outcome [8]
1 | COC(=O)c1ccc2[nH]cc(C3CCN(CCC4CCN(C(=O)/C=C/c5ccc(Cl)c(Cl)c5)CC4)CC3)c2c1 | 59% (active) | 24% | 1 | 97% (active) | inactive | inactive | inactive | inactive
2 | CN1c2ccc([N+](=O)[O-])cc2C(C)(C)C12C=Cc1cc(Br)cc([N+](=O)[O-])c1O2 (stereo not given) | 99% (active) | -8% | 1 | 101% (active) | inactive | inactive | inactive | inactive
3 | Cc1cc(N[C@@H](Cc2ccccc2)C(=O)NCCOc2ccccc2)nc(Nc2ccccc2)n1 | 63% (active) | 2% | -2 | 100% (active) | inactive | inactive | inactive | inactive
4 | Cc1cccc2[nH]c(-c3ccc(-c4ccc(CN5CCN(CC6CCCN(C)C6)CC5)cc4)cc3)nc12 (stereo not given) | 99% (active) | 91% (active) | -7 | 101% (active) | inactive | inactive | inactive | inactive
5 | O=c1cc(NCCC2CC=CCN2Cc2ccc(Cl)c(Cl)c2)[nH]c2ccccc12 (stereo not given) | 77% (active) | 7% | 4 | 94% (active) | inactive | inactive | inactive | inactive
6 | COc1ccc(-c2nc(NC(=O)COc3ccc(C(C)=O)cc3)sc2C)cc1 | 58% (active) | -2% | 2 | 98% (active) | inactive | inactive | inactive | inactive
7 | Cc1c(CNCCCNc2cc(=O)c3ccccc3[nH]2)sc(/C=N/O)c1Br | -2% | 0% | 6 | 82% (active) | inactive | inactive | inactive | inactive
8 | Cc1noc(C)c1-c1ccc(C(=C2CCCCCCC2)c2ccc(O)cc2)cc1 | 48% | -6% | 1 | 83% (active) | inactive | inactive | inactive | inactive
9 | CCCN(CCC)C(=O)c1cc(C(=O)N[C@@H](Cc2ccccc2)[C@H](O)CNCc2cccc(C(F)(F)F)c2)cc(N2CCCCS2(=O)=O)c1 | 74% (active) | -5% | 3 | 99% (active) | inactive | inactive | inactive | inactive
10 | COc1ccc2nc(-c3ccccc3)cc(NN=Cc3ccncc3)c2c1 | 27% | 14% | -2 | 99% (active) | inactive | inactive | inactive | inactive
11 | c1cc(CN2CCN(c3ccncc3)CC2)cc(-c2cccc(-c3nc4ccccc4[nH]3)c2)c1 | 98% (active) | 35% | 3 | 102% (active) | inactive | inactive | inactive | inactive
12 | O=c1cc(NCCC(CNCCc2ccccc2)NCc2cc(Br)cc(Br)c2)[nH]c2ccccc12 (stereo not given) | 47% | 3% | -6 | 98% (active) | inactive | inactive | inactive | inactive
13 | O=[N+]([O-])c1ccc(C2=NN(S(=O)(=O)c3c(Cl)cc(Cl)cc3Cl)CCCC2)cc1 | 98% (active) | 5% | 0 | 99% (active) | inactive | inactive | inactive | inactive
14 | CN1CCC(N2CCN(c3ccc4c(=O)nc(CCc5cccc(F)c5F)n(CC(=O)N(C)Cc5ccc(-c6ccc(C(F)(F)F)cc6)cc5)c4n3)CC2)CC1 | 99% (active) | 15% | 2 | 100% (active) | inactive | inactive | inactive | inactive
15 | O=C(Nc1cccc(C2=NCCCN2)c1)Nc1cccc(C2=NCCCN2)c1 | 70% (active) | 5% | -6 | 81% (active) | inactive | inactive | inactive | inactive
16 | CC(C)(C)c1cc(NC(=O)c2ccc(Cl)c([N+](=O)[O-])c2)cc(C(C)(C)C)c1 | 7% | -4% | 4 | 93% (active) | inactive | inactive | inactive | inactive
17 | CCCCCCc1cc(OC)c(OC)cc1C(C)Nc1ccnc2cc(Cl)ccc12 (stereo not given) | 79% (active) | 6% | -4 | 95% (active) | inactive | inactive | inactive | inactive
18 | CC1(C)N=C(N)N=C(N)N1OCCCNC(=O)c1ccc(C(=O)NCCCON2C(N)=NC(N)=NC2(C)C)cc1 | 96% (active) | 0% | 3 | 91% (active) | inactive | inactive | inactive | inactive
19 | NC1CCN(Cc2ccc(-c3cccc(-c4nc5ccccc5[nH]4)c3)cc2)C1 (stereo not given) | -3% | 19% | 5 | 98% (active) | inactive | inactive | inactive | inactive
20 | CCCCCn1c(Sc2ccc(C#N)c([N+](=O)[O-])c2)nnc1-c1cccs1 | 38% | 19% | -1 | 91% (active) | inactive | inactive | inactive | inactive

Row | SMILES | growth inhibition [1] | inhibition [2] | inhibition [3] [%] | growth inhibition [4] | outcome [5] | outcome [6] | outcome [7] | outcome [8]
21 | Cc1ccc(NC(=O)N2CCCN(CCCCCNC(=O)/C=C/c3ccc(Cl)c(Cl)c3)CC2)cc1C | 4% | 62% (active) | 1 | 101% (active) | inactive | inactive | inactive | inactive
22 | CCCc1cn2c3c(cc(C(=O)N[C@@H](Cc4ccccc4)[C@H](O)CNC4CCCCC4)cc13)N(C)S(=O)(=O)CC2 | 98% (active) | 3% | -2 | 99% (active) | inactive | inactive | inactive | inactive
23 | CN1CCN(CCCN(Cc2ccc(-c3cccc(CNC4CCCC4)c3)cc2)C(=O)Nc2ccccc2)CC1 | 76% (active) | 28% | -3 | 92% (active) | inactive | inactive | inactive | inactive
24 | N#Cc1ccc(NC(=NCc2ccc(Cl)cc2Cl)Nc2cccc(Cl)c2Cl)c(O)c1 | 75% (active) | 3% | -6 | 97% (active) | inactive | inactive | inactive | inactive
25 | O=C(/C=C/c1ccc(Cl)c(Cl)c1)NCCCCCN1CCCC(C(=O)Nc2ccc(Cl)cc2)C1 (stereo not given) | -3% | 35% | -3 | 98% (active) | inactive | inactive | inactive | inactive
26 | CCc1c(C)nc(-n2nc(C)cc2NC(=O)C(CC)c2ccccc2)[nH]c1=O (stereo not given) | 93% (active) | 41% | -1 | 97% (active) | inactive | inactive | inactive | inactive
27 | COc1ccc(N2CCN(CCCCNC(=O)c3ccc(NC(=O)c4cc(Cl)cc(Cl)c4)cc3)CC2)c(OC)c1 | 84% (active) | 21% | 2 | 100% (active) | inactive | inactive | inactive | inactive
28 | O=C(/C=C/c1ccc(Cl)c(Cl)c1)NCCCCCN1CCC(NC(=O)c2cc(Cl)ccc2F)CC1 | 32% | 48% | 4 | 92% (active) | inactive | inactive | inactive | inactive
29 | Cc1[nH]c(C)c(-c2ccc(-c3cccc(OC(F)(F)F)c3)nc2)c(=O)c1Cl | 97% (active) | 30% | -2 | 98% (active) | inactive | inactive | inactive | inactive
30 | CCCC1N=C(N)N=C(N)N1c1cccc([N+](=O)[O-])c1 (stereo not given) | 1% | -4% | 3 | 96% (active) | inactive | inactive | inactive | inactive
31 | CCN(CCCN1CCCCC1)c1cc(C)nc(Nc2ccc(F)c(C(F)(F)F)c2)n1 | 93% (active) | 32% | 0 | 100% (active) | inactive | inactive | inactive | inactive
32 | O=C(NOCCCCOc1ccc(Cl)c(Cl)c1)c1ccccc1 | 1% | 2% | 3 | 98% (active) | inactive | inactive | inactive | inactive
33 | O=C(Nc1cccc(C(F)(F)F)c1)c1cccc(S(=O)(=O)NC2CCN(CC3CCCCC3)C2)c1 (stereo not given) | 45% | 37% | -1 | 101% (active) | inactive | inactive | inactive | inactive
34 | CNC(=O)c1cnc(Nc2ccc(N3CCN(C)CC3)c(C)c2)nc1NC | 38% | 19% | -1 | 97% (active) | inactive | inactive | inactive | inactive
35 | CCc1cn2c3c(cc(C(=O)N[C@@H](Cc4ccccc4)[C@H](O)CNCc4ccc(C)cc4)cc13)N(C)S(=O)(=O)CC2 | 98% (active) | -4% | 5 | 99% (active) | inactive | inactive | inactive | inactive
36 | CC(Cc1ccc(OCCN2CCN(c3ccccc3)CC2)cc1)NCC(O)c1cccc(Cl)c1F (stereo not given) | 56% (active) | 40% | 6 | 92% (active) | inactive | inactive | inactive | inactive
37 | CCc1cn2c3c(cc(C(=O)N[C@@H](Cc4ccccc4)[C@H](O)CNC4CCCCC4)cc13)N(C)S(=O)(=O)C2 | 99% (active) | 20% | 0 | 99% (active) | inactive | inactive | inactive | inactive
38 | Cc1ccc(NC(=O)c2cnc(N3CCN(c4ccncc4)CC3)c(Cl)c2)cc1 | 24% | 25% | 4 | 94% (active) | inactive | inactive | inactive | inactive
39 | CCN1CCN(c2ccc(Nc3ccnc4ccc(Br)cc34)cc2)CC1 | 86% (active) | 37% | 2 | 98% (active) | inactive | inactive | inactive | inactive
40 | C[C@@H](C(=O)N1CCOCC1)N1CC[C@H](NS(=O)(=O)c2ccc3ccnc(N)c3c2)C1=O | 61% (active) | -6% | -4 | 84% (active) | inactive | inactive | inactive | inactive
